{"source": "PubChem BioAssay", "note": "Active and inactive are the calls of the source.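 Rule for the calls, unless noted: active = fluorescence slope higher than the sample average by over 3 SD (cut at about -0.22 in these data, passing the limit was not always enough); inactive = the rest.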"}
{"tested_on": "not listed separately", "experiment": "endothelial E-selectin expression blockers – imaging, HUVEC, immunofluorescence, MLSMR starter and 10KST1 sets, primary screen (AID 487;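 active = visually confirmed hit in the image check and inhibition above 20%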;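 for inhibition: signal is fraction of cell area covered by stained E-selectin grains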;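 for nuclei count: 100% = median nuclei count of all wells on the same plate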)", "details": "HUVEC TNFalpha-induced E-selectin immunofluorescence imaging, at 2 µM; inhibition: stronger effect = higher value; nuclei count: measured here: cell number, toxicity", "units": {"nuclei count": "%"}}
{"smiles": "Cc1ccc(S(=O)(=O)c2nc(-c3ccco3)oc2SCC(=O)NCC2CCCO2)cc1", "note": "(stereo not given)", "nuclei count": 109, "inhibition": "-16.1% (inactive)"}
{"smiles": "CC(=O)NCC(=O)OC(C)C(=O)Nc1ccc(C(C)=O)cc1", "note": "(stereo not given)", "inhibition": "-12.6% (inactive)", "nuclei count": 115}
{"smiles": "CCSc1nc2c(c(=O)n1CC)SC(C)C2", "note": "(stereo not given)", "inhibition": "8.4% (inactive)", "nuclei count": 95}
{"smiles": "Cn1cnnc1SCC(=O)Nc1sc2c(c1C#N)CCCCC2", "inhibition": "-29.2% (inactive)", "nuclei count": 108}
{"smiles": "Cc1nc2ccccc2c(=O)n1NC(=O)c1c(O)c2c(n(CC(C)C)c1=O)CCCC2", "inhibition": "21.1% (inactive)", "nuclei count": 101}
{"smiles": "Cc1ccc(S(=O)(=O)N(C)c2ccc(OCC(=O)OCc3c(C)noc3C)cc2)cc1", "nuclei count": 108, "inhibition": "-15.8% (inactive)"}
{"smiles": "Cn1cccc1C(=O)NC(=O)CSc1nnc(C2CC2)n1-c1ccccc1", "inhibition": "27.3% (inactive)", "nuclei count": 62.6}
{"smiles": "CC(=O)Nc1nc(C)c(-c2csc(Nc3ccc(O)cc3)n2)s1", "nuclei count": 164, "inhibition": "-154% (inactive)"}
{"smiles": "COc1ccc(-c2cnc(SCC(=O)Nc3ccc4c(c3)OCO4)n2Cc2ccco2)cc1", "inhibition": "-1.8% (inactive)", "nuclei count": 110}
{"smiles": "CCOc1cc(C2C(C(=O)c3ccccc3)=C(C(=O)OC)Nc3nnnn32)ccc1O", "note": "(stereo not given)", "nuclei count": 157, "inhibition": "-69.2% (inactive)"}
{"smiles": "CCCCC(CC)C(=O)Nc1ccc(Cl)cn1", "note": "(stereo not given)", "nuclei count": 117, "inhibition": "-29.4% (inactive)"}
{"smiles": "O=C(COn1nnc2ccc(C(F)(F)F)cc21)Nc1nnc(-c2ccccc2)o1", "inhibition": "108% (active)", "nuclei count": 80.2}
{"smiles": "CCCCC(=O)Nc1nn(CCC)c2nc3ccccc3cc12", "nuclei count": 116, "inhibition": "-44.8% (inactive)"}
{"smiles": "COc1ccccc1C(=O)n1nc(-c2ccccc2)nc1N", "nuclei count": 119, "inhibition": "-55.5% (inactive)"}
{"smiles": "O=C(OCc1cccs1)c1ccccc1NS(=O)(=O)c1ccc2c(c1)OCCO2", "inhibition": "9.5% (inactive)", "nuclei count": 108}
{"smiles": "COC(=O)c1oc2ccc(Br)cc2c1NC(=O)CN1CCN(C)CC1", "inhibition": "30.2% (inactive)", "nuclei count": 85.6}
{"smiles": "O=C(OCc1nnc(-c2ccccc2)o1)c1ccc(S(=O)(=O)NCc2ccco2)cc1", "inhibition": "-51.8% (inactive)", "nuclei count": 113}
{"smiles": "CCOC(=O)CSc1nnc(CNC(=O)c2cccs2)n1-c1cc(OC)ccc1OC", "nuclei count": 95.1, "inhibition": "-7.4% (inactive)"}
{"smiles": "CCn1c2ccccc2c2cc(NC(=O)Cc3ccc(S(=O)(=O)N4CCOCC4)s3)ccc21", "nuclei count": 109, "inhibition": "-10.9% (inactive)"}
{"smiles": "Cn1c2c(c(=O)[nH]c1=O)C(NC(=O)c1ccco1)(C(F)(F)F)C(=O)N2", "note": "(stereo not given)", "nuclei count": 135, "inhibition": "-95% (inactive)"}
{"smiles": "Cn1c(CCCNC(=O)c2ccccc2)nc2ccccc21", "inhibition": "-49.3% (inactive)", "nuclei count": 131}
{"smiles": "Cc1ccccc1N(CC(=O)NCC1CCCO1)C(=O)C1(C)CC(=O)N=C2C=CC=CN21", "note": "(stereo not given)", "nuclei count": 133, "inhibition": "-111% (inactive)"}
{"smiles": "O=C(CSc1nnnn1-c1ccccc1)Nc1nsc(-c2ccc(Cl)cc2)n1", "inhibition": "59.2% (inactive)", "nuclei count": 130}
{"smiles": "COc1ccccc1N1CCN(CCCNC(=O)Nc2ccccc2)CC1", "inhibition": "-129% (inactive)", "nuclei count": 106}
{"smiles": "CS(=O)(=O)N1CCN(CC2CC3C=CC2C3)CC1", "note": "(stereo not given)", "inhibition": "-18.9% (inactive)", "nuclei count": 123}
{"smiles": "COc1ccc(-n2ncc3c(NCc4ccc5c(c4)OCO5)ncnc32)cc1", "inhibition": "-9.3% (inactive)", "nuclei count": 105}
{"smiles": "O=S(=O)(NCCc1csc(-c2ccccc2)n1)c1ccc2c(c1)OCCO2", "inhibition": "29.5% (inactive)", "nuclei count": 76.2}
{"smiles": "c1ccc(CC2CCN(Cc3nc(-c4ccccc4)no3)CC2)cc1", "nuclei count": 124, "inhibition": "-139% (inactive)"}
{"smiles": "CCC(NS(=O)(=O)c1ccc(C)cc1)C(=O)N1CCC2(O)CCCCC2C1", "note": "(stereo not given)", "inhibition": "-121% (inactive)", "nuclei count": 215}
{"smiles": "O=C(CSc1nnnn1Cc1ccccc1)Nc1ccc2c(c1)OCO2", "inhibition": "-1% (inactive)", "nuclei count": 93.6}
{"smiles": "COc1cccc(-n2c(C)nc3c(cnn3-c3ccc(Cl)cc3)c2=O)c1", "inhibition": "-14.1% (inactive)", "nuclei count": 114}
{"smiles": "Cc1cccc(-n2nnc(C(=O)NCc3ccccc3)c2N)c1", "nuclei count": 106, "inhibition": "-2.7% (inactive)"}
{"smiles": "N#Cc1c(NC(=O)CSc2nc(N)cc(=O)[nH]2)sc2c1CCCCCC2", "inhibition": "-105% (inactive)", "nuclei count": 122}
{"smiles": "COc1ccccc1NC(=O)C1=C(C)Nc2ncnn2C1c1ccc(C)o1", "note": "(stereo not given)", "nuclei count": 85.1, "inhibition": "56.5% (inactive)"}
{"smiles": "CCN(C(=O)CN1CCN(c2ccccc2OC)CC1)c1c(N)n(Cc2ccccc2)c(=O)[nH]c1=O", "inhibition": "-52.2% (inactive)", "nuclei count": 102}
{"smiles": "COCCn1c(SCC(=O)Nc2nnc(C)s2)nnc1-c1ccncc1", "nuclei count": 115, "inhibition": "-32.1% (inactive)"}
{"smiles": "CCn1c(CC(=O)Nc2cccc(OC)c2)nnc1SCC(=O)Nc1nccs1", "inhibition": "-129% (inactive)", "nuclei count": 112}
{"smiles": "O=C(NC1CCCc2ccccc21)C1CCN(S(=O)(=O)c2cnc[nH]2)CC1", "note": "(stereo not given)", "inhibition": "-6.8% (inactive)", "nuclei count": 111}
{"smiles": "O=C(NC1(C(F)(F)F)NC(=O)N(Cc2ccco2)C1=O)c1cccnc1", "note": "(stereo not given)", "nuclei count": 122, "inhibition": "-26.5% (inactive)"}
{"smiles": "CCn1ncc(C2=NOC(C(=O)NCc3ccc(Cl)cc3)C2)c1C", "note": "(stereo not given)", "nuclei count": 102, "inhibition": "-240% (inactive)"}
{"molecular_target": "Voltage-gated potassium channel subunit beta-2 (Rattus norvegicus) (UniProt P62483)", "sequence (P62483 whole entry, looked up)": "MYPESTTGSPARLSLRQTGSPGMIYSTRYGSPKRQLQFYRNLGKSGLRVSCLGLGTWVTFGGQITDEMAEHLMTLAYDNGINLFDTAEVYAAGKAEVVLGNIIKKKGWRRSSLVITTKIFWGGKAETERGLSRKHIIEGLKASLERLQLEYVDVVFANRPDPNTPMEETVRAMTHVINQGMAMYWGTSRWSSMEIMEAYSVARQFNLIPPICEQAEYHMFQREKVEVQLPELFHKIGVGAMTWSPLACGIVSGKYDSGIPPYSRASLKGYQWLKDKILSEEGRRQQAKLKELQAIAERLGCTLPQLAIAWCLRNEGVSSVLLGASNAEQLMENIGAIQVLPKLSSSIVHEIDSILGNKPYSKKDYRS", "experiment": "inhibitors of rat Kvbeta2 reductase activity – biochemical, NADPH fluorescence, primary screen (AID 622);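 note: slope of raw intensity against log time taken from 70 to 1610 s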", "details": "recombinant KvBeta, 4-cyanobenzaldehyde reduction, at 10 µM, stronger effect = higher value"}
{"smiles": "Cc1ccc(S(=O)(=O)c2nc(-c3ccco3)oc2SCC(=O)NCC2CCCO2)cc1", "note": "(stereo not given)", "fluorescence slope": "-0.458 (inactive)"}
{"smiles": "CC(=O)NCC(=O)OC(C)C(=O)Nc1ccc(C(C)=O)cc1", "note": "(stereo not given)", "fluorescence slope": "-0.591 (inactive)"}
{"smiles": "CCSc1nc2c(c(=O)n1CC)SC(C)C2", "note": "(stereo not given)", "fluorescence slope": "-0.401 (inactive)"}
{"smiles": "Cn1cnnc1SCC(=O)Nc1sc2c(c1C#N)CCCCC2", "fluorescence slope": "-0.499 (inactive)"}
{"smiles": "Cc1nc2ccccc2c(=O)n1NC(=O)c1c(O)c2c(n(CC(C)C)c1=O)CCCC2", "fluorescence slope": "-0.558 (inactive)"}
{"smiles": "Cc1ccc(S(=O)(=O)N(C)c2ccc(OCC(=O)OCc3c(C)noc3C)cc2)cc1", "fluorescence slope": "-0.583 (inactive)"}
{"smiles": "Cn1cccc1C(=O)NC(=O)CSc1nnc(C2CC2)n1-c1ccccc1", "fluorescence slope": "-0.589 (inactive)"}
{"smiles": "CC(=O)Nc1nc(C)c(-c2csc(Nc3ccc(O)cc3)n2)s1", "fluorescence slope": "-0.556 (inactive)"}
{"smiles": "COc1ccc(-c2cnc(SCC(=O)Nc3ccc4c(c3)OCO4)n2Cc2ccco2)cc1", "fluorescence slope": "-0.5 (inactive)"}
{"smiles": "CCOc1cc(C2C(C(=O)c3ccccc3)=C(C(=O)OC)Nc3nnnn32)ccc1O", "note": "(stereo not given)", "fluorescence slope": "-0.52 (inactive)"}
{"smiles": "CCCCC(CC)C(=O)Nc1ccc(Cl)cn1", "note": "(stereo not given)", "fluorescence slope": "-0.377 (inactive)"}
{"smiles": "O=C(COn1nnc2ccc(C(F)(F)F)cc21)Nc1nnc(-c2ccccc2)o1", "fluorescence slope": "-0.503 (inactive)"}
{"smiles": "CCCCC(=O)Nc1nn(CCC)c2nc3ccccc3cc12", "fluorescence slope": "-0.568 (inactive)"}
{"smiles": "COc1ccccc1C(=O)n1nc(-c2ccccc2)nc1N", "fluorescence slope": "-0.619 (inactive)"}
{"smiles": "O=C(OCc1cccs1)c1ccccc1NS(=O)(=O)c1ccc2c(c1)OCCO2", "fluorescence slope": "-0.626 (inactive)"}
{"smiles": "COC(=O)c1oc2ccc(Br)cc2c1NC(=O)CN1CCN(C)CC1", "fluorescence slope": "-0.589 (inactive)"}
{"smiles": "O=C(OCc1nnc(-c2ccccc2)o1)c1ccc(S(=O)(=O)NCc2ccco2)cc1", "fluorescence slope": "-0.458 (inactive)"}
{"smiles": "CCOC(=O)CSc1nnc(CNC(=O)c2cccs2)n1-c1cc(OC)ccc1OC", "fluorescence slope": "-0.545 (inactive)"}
{"smiles": "CCn1c2ccccc2c2cc(NC(=O)Cc3ccc(S(=O)(=O)N4CCOCC4)s3)ccc21", "fluorescence slope": "-0.502 (inactive)"}
{"smiles": "Cn1c2c(c(=O)[nH]c1=O)C(NC(=O)c1ccco1)(C(F)(F)F)C(=O)N2", "note": "(stereo not given)", "fluorescence slope": "-0.542 (inactive)"}
{"smiles": "Cn1c(CCCNC(=O)c2ccccc2)nc2ccccc21", "fluorescence slope": "-0.275 (inactive)"}
{"smiles": "Cc1ccccc1N(CC(=O)NCC1CCCO1)C(=O)C1(C)CC(=O)N=C2C=CC=CN21", "note": "(stereo not given)", "fluorescence slope": "-0.492 (inactive)"}
{"smiles": "O=C(CSc1nnnn1-c1ccccc1)Nc1nsc(-c2ccc(Cl)cc2)n1", "fluorescence slope": "-0.561 (inactive)"}
{"smiles": "COc1ccccc1N1CCN(CCCNC(=O)Nc2ccccc2)CC1", "fluorescence slope": "-0.449 (inactive)"}
{"smiles": "CS(=O)(=O)N1CCN(CC2CC3C=CC2C3)CC1", "note": "(stereo not given)", "fluorescence slope": "-0.199 (inactive)"}
{"smiles": "COc1ccc(-n2ncc3c(NCc4ccc5c(c4)OCO5)ncnc32)cc1", "fluorescence slope": "-0.539 (inactive)"}
{"smiles": "O=S(=O)(NCCc1csc(-c2ccccc2)n1)c1ccc2c(c1)OCCO2", "fluorescence slope": "-0.622 (inactive)"}
{"smiles": "c1ccc(CC2CCN(Cc3nc(-c4ccccc4)no3)CC2)cc1", "fluorescence slope": "-0.456 (inactive)"}
{"smiles": "CCC(NS(=O)(=O)c1ccc(C)cc1)C(=O)N1CCC2(O)CCCCC2C1", "note": "(stereo not given)", "fluorescence slope": "-0.429 (inactive)"}
{"smiles": "O=C(CSc1nnnn1Cc1ccccc1)Nc1ccc2c(c1)OCO2", "fluorescence slope": "-0.257 (inactive)"}
{"smiles": "COc1cccc(-n2c(C)nc3c(cnn3-c3ccc(Cl)cc3)c2=O)c1", "fluorescence slope": "-0.553 (inactive)"}
{"smiles": "Cc1cccc(-n2nnc(C(=O)NCc3ccccc3)c2N)c1", "fluorescence slope": "-0.461 (inactive)"}
{"smiles": "N#Cc1c(NC(=O)CSc2nc(N)cc(=O)[nH]2)sc2c1CCCCCC2", "fluorescence slope": "-0.578 (inactive)"}
{"smiles": "COc1ccccc1NC(=O)C1=C(C)Nc2ncnn2C1c1ccc(C)o1", "note": "(stereo not given)", "fluorescence slope": "-0.554 (inactive)"}
{"smiles": "CCN(C(=O)CN1CCN(c2ccccc2OC)CC1)c1c(N)n(Cc2ccccc2)c(=O)[nH]c1=O", "fluorescence slope": "-0.424 (inactive)"}
{"smiles": "COCCn1c(SCC(=O)Nc2nnc(C)s2)nnc1-c1ccncc1", "fluorescence slope": "-0.172 (inactive)"}
{"smiles": "CCn1c(CC(=O)Nc2cccc(OC)c2)nnc1SCC(=O)Nc1nccs1", "fluorescence slope": "-0.545 (inactive)"}
{"smiles": "O=C(NC1CCCc2ccccc21)C1CCN(S(=O)(=O)c2cnc[nH]2)CC1", "note": "(stereo not given)", "fluorescence slope": "-0.566 (inactive)"}
{"smiles": "O=C(NC1(C(F)(F)F)NC(=O)N(Cc2ccco2)C1=O)c1cccnc1", "note": "(stereo not given)", "fluorescence slope": "-0.461 (inactive)"}
{"smiles": "CCn1ncc(C2=NOC(C(=O)NCc3ccc(Cl)cc3)C2)c1C", "note": "(stereo not given)", "fluorescence slope": "-0.421 (inactive)"}
